# Assay results published in PubChem BioAssay (EPA / NIEHS).
# Results filed as inconclusive are left out. Calls of active or inactive are those of the source. Rule for the calls, unless noted: active = hit-call score of the fitted dose curve at least 0.9, where 1 is the maximum; inactive = score below 0.9.
# Tests used:
# [1] = ATG_TAL_CIS: Attagene CIS-FACTORIAL HepG2 Assay for human TAL Basal Promoter (AID 2282966); settings: HepG2 Attagene cis-factorial TAL promoter reporter; actives raise or lower the signal;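 note: background control endpoint measuring basal TAL promoter reporter mRNA not a specific factor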
# Procedure, shortened: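 Fluorescence of labelled reporter cDNA fragments, resolved by capillary electrophoresis, gave the readout. Human HepG2 liver cells carried transiently transfected cis-element reporter units and were treated for 24 hours; activity was fitted bidirectionally against DMSO.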
# [2] = ATG_TGFb_CIS: Attagene CIS-FACTORIAL HepG2 Assay for human Transforming Growth Factor (TGF) (AID 2282967); settings: HepG2 Attagene CIS TGFb reporter, mRNA transcription; actives raise or lower the signal
# Procedure, shortened: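 Multiplexed cis-reporter HepG2 system, 24 h treatment; mRNA induction read by fluorescence after RT-PCR and CE; DMSO negative control, bidirectional curve fitting.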
# [3] = ATG_VDRE_CIS: Attagene CIS-FACTORIAL HepG2 Assay for human Vitamin D Receptor Element (VDRE) (AID 2282968); settings: HepG2 VDRE cis-reporter transcription, actives raise or lower the signal
# Procedure, shortened: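 RT-PCR/CE readout of reporter mRNA; HepG2, transient transfection, 24 h dosing; DMSO baseline; bidirectional analysis.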
# [4] = target: Steroid hormone receptor ERR1 (Homo sapiens) (UniProt P11474); assay: ATG_ERRa_TRANS: Attagene TRANS-FACTORIAL HepG2 Assay for human Estrogen-Related Receptor alpha (ERRa) (AID 2282971; active = hit-call score of the fitted dose curve at least 0.9, where 1 is the maximum); settings: HepG2 Attagene TRANS reporter, ERRa transactivation
# Procedure, shortened: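 Reporter transcript induction was quantified by RT-PCR and capillary electrophoresis of FAM-labelled, HpaI-cut products after 24 h treatment of HepG2 cells carrying transiently transfected GAL4-UAS reporter units and an exogenous ERRa-Gal4 fusion; activity scored as increase over DMSO.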
# [5] = target: X-box-binding protein 1 (Homo sapiens) (UniProt P17861); assay: ATG_Xbp1_CIS: Attagene CIS-FACTORIAL HepG2 Assay for human X-box Binding Protein 1 (XBP1) (AID 2282972); settings: HepG2 XBP1 cis-element reporter, Attagene multiplex; actives raise or lower the signal
# Procedure, shortened: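 Fluorescence-labelled cDNA fragments from reporter transcripts, separated by capillary electrophoresis, give the signal. Source: HepG2 cells transfected with promoter-driven reporter units, harvested 24 h post-dose. DMSO served as reference for bidirectional curve fitting.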
# [6] = target: Estrogen-related receptor gamma (Homo sapiens) (UniProt P62508); assay: ATG_ERRg_TRANS: Attagene TRANS-FACTORIAL HepG2 Assay for human Estrogen-Related Receptor gamma (ERRg) (AID 2282977; active = hit-call score of the fitted dose curve at least 0.9, where 1 is the maximum;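 note: hits increase reporter signal over DMSO so potencies reflect activators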); settings: HepG2 Attagene TRANS reporter, ERRg transactivation
# Procedure, shortened: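 Transfect HepG2 with multiple GAL4-UAS reporter transcription units; dose chemicals 24 h; isolate RNA, reverse-transcribe with oligo(dT), PCR-amplify, label with 6-FAM, digest with HpaI; size fragments by capillary electrophoresis. DMSO serves as negative control.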
# [7] = ATG_M_19_TRANS: Attagene TRANS-FACTORIAL HepG2 Assay for M19 Transcription Factor (Internal Marker) (AID 2282974; active = hit-call score of the fitted dose curve at least 0.9, where 1 is the maximum); settings: HepG2 Attagene TRANS-FACTORIAL M19 internal marker reporter
# Procedure, shortened: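 Transfected HepG2 (GAL4-UAS MRTUs), 24 h compound, TriZol RNA, DNase-treated RT, reporter PCR, FAM label, HpaI digest, CE fluorescence; gain vs DMSO.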
# [8] = ATG_GAL4_TRANS: Attagene TRANS-FACTORIAL HepG2 Assay for GAL4 (Internal Marker) (AID 2282976; active = hit-call score of the fitted dose curve at least 0.9, where 1 is the maximum); settings: HepG2 Attagene TRANS GAL4 internal marker reporter
# Procedure, shortened: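 First, HepG2 cells were transfected with reporter units under GAL4-UAS control. Next, they were treated with chemical for 24 h. Finally, RNA was reverse-transcribed, PCR-amplified, FAM-labelled and resolved by capillary electrophoresis, with induction scored against DMSO.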
# [9] = target: Nuclear receptor subfamily 1 group I member 3 (Homo sapiens) (UniProt Q14994); assay: ATG_CAR_TRANS: Attagene TRANS-FACTORIAL HepG2 Assay for human Constitutive Androstane Receptor (CAR) (AID 2282969; active = hit-call score of the fitted dose curve at least 0.9, where 1 is the maximum;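 note: activators raise reporter mRNA above DMSO so AC50 marks induction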); settings: HepG2 Attagene TRANS-FACTORIAL CAR reporter
# Procedure, shortened: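 HepG2 cells transiently transfected with multiplexed GAL4-UAS reporter units expressing chimeric NR-Gal4 proteins; compound exposure 24 h. Reporter mRNA measured by RT-PCR, 6-FAM labelling, HpaI digestion and capillary electrophoresis; gain-of-signal fitted against DMSO baseline.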
# [10] = target: Estrogen receptor (Homo sapiens) (UniProt P03372); assay: ATG_ERa_TRANS: Attagene TRANS-FACTORIAL HepG2 Assay for human Estrogen Receptor alpha (ERa) (AID 2282970; active = hit-call score of the fitted dose curve at least 0.9, where 1 is the maximum); settings: HepG2 Attagene TRANS ERa GAL4 reporter, mRNA
# Procedure, shortened: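 Human liver HepG2, transient transfection of multiple GAL4-UAS reporter units; TRANS format (exogenous NR-Gal4 chimera). 24 h dosing. Readout: reporter mRNA, RT-PCR, 6-FAM primer extension, HpaI digest, capillary electrophoresis. Positive direction vs DMSO.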
# Sequence of X-box-binding protein 1 (Homo sapiens) (P17861 whole entry, looked up, the tested form may be a part): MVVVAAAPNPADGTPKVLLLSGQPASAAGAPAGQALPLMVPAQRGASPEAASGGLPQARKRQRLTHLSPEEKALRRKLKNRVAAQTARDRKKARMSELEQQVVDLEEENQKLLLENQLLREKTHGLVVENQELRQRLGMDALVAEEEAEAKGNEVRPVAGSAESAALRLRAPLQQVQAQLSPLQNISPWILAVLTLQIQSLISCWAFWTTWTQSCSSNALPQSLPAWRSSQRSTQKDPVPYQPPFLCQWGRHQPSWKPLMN
# Sequence of Estrogen-related receptor gamma (Homo sapiens) (P62508 whole entry, looked up, the tested form may be a part): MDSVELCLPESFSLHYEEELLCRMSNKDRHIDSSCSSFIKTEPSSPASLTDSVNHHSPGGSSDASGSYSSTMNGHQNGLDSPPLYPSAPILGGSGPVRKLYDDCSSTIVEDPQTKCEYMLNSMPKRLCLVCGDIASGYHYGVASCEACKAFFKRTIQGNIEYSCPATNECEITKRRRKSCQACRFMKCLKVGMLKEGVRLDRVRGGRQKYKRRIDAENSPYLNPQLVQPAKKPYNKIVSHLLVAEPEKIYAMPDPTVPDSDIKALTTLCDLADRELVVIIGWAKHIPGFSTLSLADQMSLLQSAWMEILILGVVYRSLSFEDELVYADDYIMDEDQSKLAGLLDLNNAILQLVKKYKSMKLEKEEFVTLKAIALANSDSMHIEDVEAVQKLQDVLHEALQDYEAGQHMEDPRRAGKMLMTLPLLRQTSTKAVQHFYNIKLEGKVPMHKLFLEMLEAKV
# Sequence of Steroid hormone receptor ERR1 (Homo sapiens) (P11474 whole entry, looked up, the tested form may be a part): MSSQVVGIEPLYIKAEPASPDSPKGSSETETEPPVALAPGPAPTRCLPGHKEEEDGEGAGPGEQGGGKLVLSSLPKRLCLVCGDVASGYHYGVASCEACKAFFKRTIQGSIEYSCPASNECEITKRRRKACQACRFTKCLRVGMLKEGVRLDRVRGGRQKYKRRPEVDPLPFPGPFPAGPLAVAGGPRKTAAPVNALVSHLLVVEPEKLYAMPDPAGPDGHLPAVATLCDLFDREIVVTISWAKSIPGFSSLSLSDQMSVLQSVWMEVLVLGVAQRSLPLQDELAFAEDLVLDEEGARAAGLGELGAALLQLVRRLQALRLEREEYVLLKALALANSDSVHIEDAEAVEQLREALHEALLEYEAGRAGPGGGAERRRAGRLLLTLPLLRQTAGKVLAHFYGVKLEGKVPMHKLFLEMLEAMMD
# Sequence of Nuclear receptor subfamily 1 group I member 3 (Homo sapiens) (Q14994 whole entry, looked up, the tested form may be a part): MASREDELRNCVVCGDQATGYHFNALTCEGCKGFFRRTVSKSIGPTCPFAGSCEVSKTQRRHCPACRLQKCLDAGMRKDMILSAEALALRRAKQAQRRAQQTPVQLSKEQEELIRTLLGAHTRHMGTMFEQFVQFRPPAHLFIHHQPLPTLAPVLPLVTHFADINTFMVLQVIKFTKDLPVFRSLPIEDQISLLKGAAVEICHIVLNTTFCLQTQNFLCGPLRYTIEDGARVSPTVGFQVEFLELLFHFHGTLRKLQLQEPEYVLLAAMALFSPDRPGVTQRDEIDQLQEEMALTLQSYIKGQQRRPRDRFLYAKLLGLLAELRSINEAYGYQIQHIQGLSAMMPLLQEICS
# Sequence of Estrogen receptor (Homo sapiens) (P03372 whole entry, looked up, the tested form may be a part): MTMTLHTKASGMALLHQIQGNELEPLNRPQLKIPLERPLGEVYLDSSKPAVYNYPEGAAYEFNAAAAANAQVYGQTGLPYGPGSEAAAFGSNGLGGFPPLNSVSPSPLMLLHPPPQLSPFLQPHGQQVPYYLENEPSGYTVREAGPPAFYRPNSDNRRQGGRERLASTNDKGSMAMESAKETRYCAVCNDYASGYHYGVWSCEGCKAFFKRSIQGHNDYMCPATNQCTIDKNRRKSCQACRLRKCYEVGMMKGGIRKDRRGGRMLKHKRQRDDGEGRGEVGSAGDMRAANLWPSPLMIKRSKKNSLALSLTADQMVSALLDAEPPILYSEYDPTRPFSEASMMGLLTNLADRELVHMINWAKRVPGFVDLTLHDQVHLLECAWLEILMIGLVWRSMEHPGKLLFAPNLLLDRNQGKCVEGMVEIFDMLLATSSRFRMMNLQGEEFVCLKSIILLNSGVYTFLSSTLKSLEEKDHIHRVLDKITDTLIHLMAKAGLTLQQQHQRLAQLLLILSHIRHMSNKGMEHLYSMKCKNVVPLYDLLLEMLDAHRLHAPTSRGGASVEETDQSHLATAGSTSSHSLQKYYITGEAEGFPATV
compound,measurement,setting,value
C/C=C\C/C=C/CCCCCCCCOC(C)=O,outcome,[1],inactive
same,outcome,[2],inactive
same,AC50,[3],30.1 µM (active)
same,outcome,[4],inactive
same,AC50,[5],100 µM (active)
same,outcome,[6],inactive
COCc1c(C(C)C)nc(C(C)C)c(/C=C/[C@@H](O)C[C@@H](O)CC(=O)O)c1-c1ccc(F)cc1,outcome,[1],inactive
same,outcome,[2],inactive
same,AC50,[3],2.34 µM (active)
same,outcome,[5],inactive
same,outcome,[7],inactive
same,outcome,[8],inactive
Cc1cccc(N)n1,outcome,[1],inactive
same,outcome,[2],inactive
same,outcome,[3],inactive
same,outcome,[5],inactive
same,outcome,[7],inactive
NC(=O)C1CO1 (stereo not given),outcome,[1],inactive
same,outcome,[2],inactive
same,outcome,[3],inactive
same,outcome,[5],inactive
same,outcome,[7],inactive
O=P(O)(O)Oc1ccccc1,outcome,[1],inactive
same,outcome,[2],inactive
same,outcome,[3],inactive
same,outcome,[5],inactive
CN(C)c1ccc(N=Nc2ccccc2C(=O)O)cc1,outcome,[1],inactive
same,outcome,[2],inactive
same,AC50,[3],16.4 µM (active)
same,AC50,[5],9.33 µM (active)
CCCOCCOCCOCCO,outcome,[1],inactive
same,outcome,[2],inactive
same,outcome,[3],inactive
same,outcome,[4],inactive
same,outcome,[5],inactive
same,outcome,[7],inactive
same,outcome,[6],inactive
CCc1nccnc1C,outcome,[1],inactive
same,outcome,[2],inactive
same,outcome,[3],inactive
same,outcome,[4],inactive
same,outcome,[5],inactive
same,outcome,[7],inactive
same,outcome,[8],inactive
same,outcome,[6],inactive
Cn1c([N+](=O)[O-])cnc1COC(N)=O,outcome,[1],inactive
same,outcome,[2],inactive
same,outcome,[3],inactive
same,outcome,[4],inactive
same,outcome,[5],inactive
same,outcome,[6],inactive
CC1(C)S[C@@H]2[C@H](NC(=O)COc3ccccc3)C(=O)N2[C@H]1C(=O)O,outcome,[1],inactive
same,outcome,[2],inactive
same,outcome,[3],inactive
same,outcome,[5],inactive
same,outcome,[7],inactive
same,outcome,[6],inactive
CCCCCCCC(C)=O,outcome,[1],inactive
same,outcome,[2],inactive
same,outcome,[3],inactive
same,outcome,[5],inactive
same,outcome,[7],inactive
same,outcome,[8],inactive
O=C1C=CC(=O)O1,outcome,[1],inactive
same,outcome,[2],inactive
same,outcome,[3],inactive
same,outcome,[5],inactive
C=CC(C)(C)C,outcome,[1],inactive
same,outcome,[2],inactive
same,outcome,[3],inactive
same,outcome,[4],inactive
same,outcome,[5],inactive
same,outcome,[7],inactive
same,outcome,[8],inactive
same,outcome,[6],inactive
O=C1CCCC1,outcome,[1],inactive
same,outcome,[2],inactive
same,outcome,[3],inactive
same,outcome,[5],inactive
same,outcome,[7],inactive
same,outcome,[8],inactive
same,outcome,[6],inactive
O=C(C(Cl)Cl)N1CCOC12CCCCC2,outcome,[1],inactive
same,outcome,[2],inactive
same,outcome,[3],inactive
same,outcome,[5],inactive
Cc1ccc(N)c([N+](=O)[O-])c1,outcome,[1],inactive
same,outcome,[2],inactive
same,outcome,[3],inactive
same,outcome,[5],inactive
NC(CO)(CO)CO,outcome,[1],inactive
same,outcome,[2],inactive
same,outcome,[3],inactive
same,outcome,[5],inactive
O=C1CCC(=O)N1Cl,outcome,[1],inactive
same,outcome,[2],inactive
same,outcome,[3],inactive
same,outcome,[5],inactive
same,outcome,[7],inactive
same,outcome,[8],inactive
O=S(=O)(O)c1ccc2cc(O)c(S(=O)(=O)O)cc2c1,outcome,[1],inactive
same,outcome,[2],inactive
same,outcome,[3],inactive
same,AC50,[5],172 µM (active)
same,outcome,[7],inactive
c1cc(C(c2ccc(OCC3CO3)cc2)C(c2ccc(OCC3CO3)cc2)c2ccc(OCC3CO3)cc2)ccc1OCC1CO1 (stereo not given),AC50,[1],44.8 µM (active)
same,outcome,[2],inactive
same,AC50,[3],17 µM (active)
same,AC50,[5],22.9 µM (active)
same,outcome,[7],inactive
same,outcome,[8],inactive
CO[Si](CCC1CCC2OC2C1)(OC)OC (stereo not given),outcome,[1],inactive
same,outcome,[2],inactive
same,outcome,[3],inactive
same,outcome,[5],inactive
same,outcome,[7],inactive
same,outcome,[8],inactive
OC1CCCC1,outcome,[1],inactive
same,outcome,[2],inactive
same,outcome,[3],inactive
same,outcome,[5],inactive
same,outcome,[7],inactive
same,outcome,[8],inactive
same,outcome,[6],inactive
CCCOC(=O)CCCCC(=O)OCCC,outcome,[1],inactive
same,outcome,[2],inactive
same,outcome,[3],inactive
same,outcome,[4],inactive
same,outcome,[5],inactive
same,outcome,[7],inactive
same,outcome,[8],inactive
same,outcome,[6],inactive
Cc1ccc(N/N=c2\c(=O)cc/c(=N/Nc3ccc(S(=O)(=O)O)cc3)c2=O)c(C)c1,outcome,[1],inactive
same,outcome,[2],inactive
same,outcome,[9],inactive
same,AC50,[10],100 µM (active)
same,outcome,[4],inactive
same,outcome,[5],inactive
same,outcome,[6],inactive
COC(F)(F)C(F)(C(F)(F)F)C(F)(F)F,outcome,[1],inactive
same,outcome,[2],inactive
same,outcome,[3],inactive
same,outcome,[5],inactive
same,outcome,[8],inactive
CCCCCC/C=C\CCCCCCCC(=O)O,outcome,[1],inactive
same,outcome,[2],inactive
same,outcome,[3],inactive
same,outcome,[5],inactive
same,outcome,[8],inactive
COCCOCCOCCOCCOC,outcome,[1],inactive
same,outcome,[2],inactive
same,outcome,[3],inactive
same,outcome,[8],inactive
NC(=O)NNC(N)=O,outcome,[1],inactive
same,outcome,[2],inactive
same,outcome,[3],inactive
same,outcome,[5],inactive
same,outcome,[7],inactive
same,outcome,[6],inactive
CCOC(F)(F)C(F)(F)C(F)(F)C(F)(F)F,outcome,[1],inactive
same,outcome,[2],inactive
same,outcome,[3],inactive
same,outcome,[5],inactive
same,outcome,[8],inactive
COC(=O)c1sccc1S(N)(=O)=O,outcome,[1],inactive
same,outcome,[2],inactive
same,outcome,[3],inactive
same,outcome,[5],inactive
same,outcome,[7],inactive
same,outcome,[6],inactive
